Data: PubChem BioAssay (NCATS)
Results filed as inconclusive are left out. Where a call stands in place of a potency, no number is given. Active and inactive are the calls of the source. Calls come from the whole dose curve; as a rule, active = well fitted curve in the direction sought with a large enough effect; inconclusive = small, poorly fitted or top-dose-only effect, or another doubt; inactive = no such curve, though single readings can be large; an effect the other way counts as inactive or inconclusive.

Target: Tyrosine-protein kinase Yes (Homo sapiens) (UniProt P07947)
Sequence (P07947 whole entry, looked up): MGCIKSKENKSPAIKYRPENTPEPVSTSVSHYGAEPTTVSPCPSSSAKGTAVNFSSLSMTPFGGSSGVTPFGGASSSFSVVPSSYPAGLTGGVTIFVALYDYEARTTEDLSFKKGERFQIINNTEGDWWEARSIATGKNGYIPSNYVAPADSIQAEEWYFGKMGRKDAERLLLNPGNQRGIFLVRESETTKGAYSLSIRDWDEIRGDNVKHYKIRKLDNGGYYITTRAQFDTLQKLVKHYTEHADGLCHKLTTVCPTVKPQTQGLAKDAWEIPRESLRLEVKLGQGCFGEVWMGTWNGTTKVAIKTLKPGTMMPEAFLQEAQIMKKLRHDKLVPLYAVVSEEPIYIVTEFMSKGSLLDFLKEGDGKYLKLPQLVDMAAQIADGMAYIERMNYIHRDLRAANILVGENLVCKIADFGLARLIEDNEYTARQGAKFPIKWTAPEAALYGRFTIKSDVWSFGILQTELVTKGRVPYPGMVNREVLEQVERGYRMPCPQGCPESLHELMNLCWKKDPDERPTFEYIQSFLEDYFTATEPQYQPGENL
Test: qHTS for small molecule inhibitors of Yes1 kinase: Primary Screen (AID 686947); note: nearly all actives have a fitted effect of over 60% in size; note: potency is the fitted concentration of half-maximal effect
Details: Yes1 kinase biochemical qHTS inhibition; series mostly up to 76.9 µM
Procedure, shortened: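 ADP-Glo luminescence reports ADP formed by 4 nM Yes1 phosphorylating poly(E4Y) (0.3 mg/mL) with 0.1 mM ATP for 60 min at room temperature, following 20 min compound preincubation; normalised between DMSO wells with and without enzyme.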

**Q.** For `COC(=O)Nc1nc2ccc(Oc3ccc(NC(=O)Nc4ccccc4)cc3)cc2[nH]1`, which Potency is on record?
**A.** inactive

**Q.** With `CN1CCC(C(=O)Nc2n[nH]c3nnc(-c4ccccc4)cc23)CC1` as the compound, how does the Potency read?
**A.** 13000 nM (active)

**Q.** For `CC(Oc1cc(-n2cnc3ccc(OC4CCN(C)CC4)cc32)sc1C(N)=O)c1ccccc1Cl` (stereo not given), which Potency is on record?
**A.** 5820 nM (active)

**Q.** With `CCn1c(-c2nonc2N)nc2c(C#CC(C)(C)O)nc(OC(CN)c3ccccc3)cc21` (stereo not given) as the compound, how does the Potency read?
**A.** 654 nM (active)

**Q.** With `COc1cccc(-n2nc(C)c3c(NN=C(C)c4ccncc4)ncnc32)c1` as the compound, how does the Potency read?
**A.** inactive

**Q.** Which Potency does the source give for `Cc1cc(O)cc(C)c1C=Cc1cncc(C(N)=O)c1` here?
**A.** 463 nM (active)

**Q.** With `COc1cc(Nc2ncc(-c3ccccc3)o2)cc(OC)c1` as the compound, how does the Potency read?
**A.** 1460 nM (active)

**Q.** For `NS(=O)(=O)c1ccc(N=Nc2c(O)[nH]c3ccc(Cl)cc23)cc1`, which Potency is on record?
**A.** 36800 nM (active)

**Q.** For `CCc1cccc(CC)c1C=Cc1cncc(C(=O)NC)c1`, which Potency is on record?
**A.** 26000 nM (active)

**Q.** For `COC(=O)c1cncc(C=Cc2c(C)cc(O)cc2C)c1`, which Potency is on record?
**A.** 1300 nM (active)

**Q.** For `COc1cccc(-n2ncc3c(NN=Cc4ccncc4)ncnc32)c1`, which Potency is on record?
**A.** 92.3 nM (active)

**Q.** Which Potency does the source give for `CS(=O)(=O)CCNCc1cc(-c2cc3c(Nc4ccc(OCc5cccc(F)c5)c(Cl)c4)ncnc3s2)cs1` here?
**A.** 46300 nM (active)

**Q.** For `O=C(Nc1n[nH]c2nc(-c3ccco3)ccc12)C1CC1`, which Potency is on record?
**A.** 2320 nM (active)

**Q.** For `CC1=C(C(=O)Nc2ccc3[nH]ncc3c2)C(c2ccc(F)cc2)NC(=O)N1` (stereo not given), which Potency is on record?
**A.** 26000 nM (active)

**Q.** With `NC(=O)Cc1ccccc1Oc1nccc(-c2c(-c3ccc(F)cc3)ncn2C2CCNCC2)n1` as the compound, how does the Potency read?
**A.** 36800 nM (active)

**Q.** For `CCn1c(-c2nonc2N)nc2c(C#CC(C)(C)O)nc(CN3CCCC3)cc21`, which Potency is on record?
**A.** 23200 nM (active)

**Q.** For `CNC(=O)c1ncccc1Nc1nc(Nc2cc3c(cc2OC)CCCN3C(=O)CN(C)C)nc2[nH]ccc12`, which Potency is on record?
**A.** inactive

**Q.** With `COc1cc(C)c(N(C)C(=O)CN(C)C)cc1Nc1nc(Nc2cccc(F)c2C(N)=O)c2cc[nH]c2n1` as the compound, how does the Potency read?
**A.** inactive

**Q.** With `CN1CCN(Cc2ccc(-c3cc4ncnc(Nc5ccc(OCc6cccc(F)c6)c(Cl)c5)c4s3)o2)CC1` as the compound, how does the Potency read?
**A.** 823 nM (active)

**Q.** With `COc1cc2ncnc(Nc3ccc4c(cnn4Cc4ccccc4)c3)c2cc1OC` as the compound, how does the Potency read?
**A.** 32.8 nM (active)

**Q.** Which Potency does the source give for `Nc1ncnc2occ(-c3ccc(NC(=O)Nc4cc(C(F)(F)F)cc(C(F)(F)F)c4)cc3)c12` here?
**A.** 3680 nM (active)

**Q.** With `COc1cccc(-n2ncc3c(NN=Cc4ccc(S(C)(=O)=O)cc4)ncnc32)c1` as the compound, how does the Potency read?
**A.** 92.3 nM (active)

**Q.** With `c1ccc(-c2nc3n(c2-c2ccc4c(c2)OCO4)CCC3)nc1` as the compound, how does the Potency read?
**A.** inactive

**Q.** For `CCc1ccc(Oc2nccc(-c3c(-c4ccc(F)cc4)ncn3C3CCNCC3)n2)cc1`, which Potency is on record?
**A.** inactive

**Q.** For `Nc1nccc(C#Cc2cncnc2Nc2ccc(OCc3cccc(F)c3)c(Cl)c2)n1`, which Potency is on record?
**A.** inactive

**Q.** For `CCCN(CCS(C)(=O)=O)Cc1ccc(-c2ccc3ncnc(Nc4ccc(OCc5cccc(F)c5)c(Cl)c4)c3c2)o1`, which Potency is on record?
**A.** 6540 nM (active)

**Q.** For `COc1cc2ncn(-c3cc(OCc4cccs4)c(C(N)=O)s3)c2cc1OC`, which Potency is on record?
**A.** 1840 nM (active)

**Q.** Which Potency does the source give for `Nc1ncnc2occ(-c3ccc(NC(=O)Nc4cccc(C(F)(F)F)c4)cc3)c12` here?
**A.** 1640 nM (active)

**Q.** With `COc1ccc(-c2ccncc2)cc1C(N)=O` as the compound, how does the Potency read?
**A.** inactive

**Q.** For `COC(=O)Nc1nc2ccc(Oc3ccc(NC(=O)Nc4cccc(Br)c4)cc3)cc2[nH]1`, which Potency is on record?
**A.** inactive

**Q.** With `CCN(CC)S(=O)(=O)c1ccc(OC)c(Nc2ncc(-c3ccccc3)o2)c1` as the compound, how does the Potency read?
**A.** 654 nM (active)

**Q.** Which Potency does the source give for `CCCNc1cccc(-n2ncc3c(NN=Cc4ccncc4)ncnc32)c1` here?
**A.** 32.8 nM (active)

**Q.** Which Potency does the source give for `Clc1ccc(-c2nn3ncccc3c2-c2ccnc(Nc3ccccc3)n2)cc1` here?
**A.** 292 nM (active)

**Q.** For `O=C(Nc1ccc(Oc2ccc3nc(NC(=O)c4ccco4)[nH]c3c2)cc1)Nc1cc(C(F)(F)F)ccc1F`, which Potency is on record?
**A.** 4120 nM (active)

**Q.** Which Potency does the source give for `NC(=O)c1cc(-c2ccc(F)cc2)cc(-c2ccncc2)c1N` here?
**A.** inactive

**Q.** Which Potency does the source give for `CC(Oc1cc(-n2cnc3ccc(OCC4CCN(C)CC4)cc32)sc1C(N)=O)c1ccccc1Cl` (stereo not given) here?
**A.** 1640 nM (active)

**Q.** Which Potency does the source give for `NS(=O)(=O)c1ccc(N=Nc2c(O)[nH]c3ccc(-c4cnco4)cc23)cc1` here?
**A.** inactive

**Q.** Which Potency does the source give for `CNC(=O)c1cncc(C=Cc2c(C)cccc2C)c1` here?
**A.** 463 nM (active)

**Q.** For `COc1ccc2c(-c3ccnc(Nc4cccc(OC(F)(F)F)c4)n3)cnn2n1`, which Potency is on record?
**A.** 26000 nM (active)

**Q.** For `NCc1ccc(-n2c(-c3nonc3N)nc3cnccc32)cc1`, which Potency is on record?
**A.** inactive

System: not listed separately
Test: qHTS for small molecule inhibitors of Yes1 kinase: Counter Assay (AID 686950);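 note: no kinase present so only ADP-Glo detection of a fixed ADP amount is tested; luminescence from ADP-Glo reporting ADP in a fixed ATP and ADP mixture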
Details: series mostly up to 76.9 µM
Procedure, shortened: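 Measuring interference with ADP-Glo, the assay ran 60 min at room temperature on an ATP/ADP mix lacking enzyme. Values were normalized to ATP-plus-ADP (maximum) and ATP-only (minimum) DMSO controls.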

**Q.** Which outcome does the source give for `COC(=O)Nc1nc2ccc(Oc3ccc(NC(=O)Nc4ccccc4)cc3)cc2[nH]1` here?
**A.** inactive

**Q.** For `CN1CCC(C(=O)Nc2n[nH]c3nnc(-c4ccccc4)cc23)CC1`, which outcome is on record?
**A.** inactive

**Q.** Which outcome does the source give for `CC(Oc1cc(-n2cnc3ccc(OC4CCN(C)CC4)cc32)sc1C(N)=O)c1ccccc1Cl` (stereo not given) here?
**A.** inactive

**Q.** Which outcome does the source give for `CCn1c(-c2nonc2N)nc2c(C#CC(C)(C)O)nc(OC(CN)c3ccccc3)cc21` (stereo not given) here?
**A.** inactive

**Q.** Which outcome does the source give for `COc1cccc(-n2nc(C)c3c(NN=C(C)c4ccncc4)ncnc32)c1` here?
**A.** inactive

**Q.** For `Cc1cc(O)cc(C)c1C=Cc1cncc(C(N)=O)c1`, which outcome is on record?
**A.** inactive

**Q.** For `COc1cc(Nc2ncc(-c3ccccc3)o2)cc(OC)c1`, which outcome is on record?
**A.** inactive

**Q.** Which outcome does the source give for `NS(=O)(=O)c1ccc(N=Nc2c(O)[nH]c3ccc(Cl)cc23)cc1` here?
**A.** inactive

**Q.** Which outcome does the source give for `CCc1cccc(CC)c1C=Cc1cncc(C(=O)NC)c1` here?
**A.** inactive

**Q.** For `COC(=O)c1cncc(C=Cc2c(C)cc(O)cc2C)c1`, which outcome is on record?
**A.** inactive

**Q.** For `COc1cccc(-n2ncc3c(NN=Cc4ccncc4)ncnc32)c1`, which outcome is on record?
**A.** inactive

**Q.** With `CS(=O)(=O)CCNCc1cc(-c2cc3c(Nc4ccc(OCc5cccc(F)c5)c(Cl)c4)ncnc3s2)cs1` as the compound, how does the outcome read?
**A.** inactive

**Q.** For `O=C(Nc1n[nH]c2nc(-c3ccco3)ccc12)C1CC1`, which outcome is on record?
**A.** inactive

**Q.** Which outcome does the source give for `CC1=C(C(=O)Nc2ccc3[nH]ncc3c2)C(c2ccc(F)cc2)NC(=O)N1` (stereo not given) here?
**A.** inactive

**Q.** With `NC(=O)Cc1ccccc1Oc1nccc(-c2c(-c3ccc(F)cc3)ncn2C2CCNCC2)n1` as the compound, how does the outcome read?
**A.** inactive

**Q.** With `CCn1c(-c2nonc2N)nc2c(C#CC(C)(C)O)nc(CN3CCCC3)cc21` as the compound, how does the outcome read?
**A.** inactive

**Q.** With `CNC(=O)c1ncccc1Nc1nc(Nc2cc3c(cc2OC)CCCN3C(=O)CN(C)C)nc2[nH]ccc12` as the compound, how does the outcome read?
**A.** inactive

**Q.** Which outcome does the source give for `COc1cc(C)c(N(C)C(=O)CN(C)C)cc1Nc1nc(Nc2cccc(F)c2C(N)=O)c2cc[nH]c2n1` here?
**A.** inactive

**Q.** For `CN1CCN(Cc2ccc(-c3cc4ncnc(Nc5ccc(OCc6cccc(F)c6)c(Cl)c5)c4s3)o2)CC1`, which outcome is on record?
**A.** inactive

**Q.** For `COc1cc2ncnc(Nc3ccc4c(cnn4Cc4ccccc4)c3)c2cc1OC`, which outcome is on record?
**A.** inactive

**Q.** With `Nc1ncnc2occ(-c3ccc(NC(=O)Nc4cc(C(F)(F)F)cc(C(F)(F)F)c4)cc3)c12` as the compound, how does the outcome read?
**A.** inactive

**Q.** For `COc1cccc(-n2ncc3c(NN=Cc4ccc(S(C)(=O)=O)cc4)ncnc32)c1`, which outcome is on record?
**A.** inactive

**Q.** With `c1ccc(-c2nc3n(c2-c2ccc4c(c2)OCO4)CCC3)nc1` as the compound, how does the outcome read?
**A.** inactive

**Q.** For `CCc1ccc(Oc2nccc(-c3c(-c4ccc(F)cc4)ncn3C3CCNCC3)n2)cc1`, which outcome is on record?
**A.** inactive

**Q.** Which outcome does the source give for `Nc1nccc(C#Cc2cncnc2Nc2ccc(OCc3cccc(F)c3)c(Cl)c2)n1` here?
**A.** inactive

**Q.** With `CCCN(CCS(C)(=O)=O)Cc1ccc(-c2ccc3ncnc(Nc4ccc(OCc5cccc(F)c5)c(Cl)c4)c3c2)o1` as the compound, how does the outcome read?
**A.** inactive

**Q.** For `COc1cc2ncn(-c3cc(OCc4cccs4)c(C(N)=O)s3)c2cc1OC`, which outcome is on record?
**A.** inactive

**Q.** For `Nc1ncnc2occ(-c3ccc(NC(=O)Nc4cccc(C(F)(F)F)c4)cc3)c12`, which outcome is on record?
**A.** inactive

**Q.** For `COc1ccc(-c2ccncc2)cc1C(N)=O`, which outcome is on record?
**A.** inactive

**Q.** Which outcome does the source give for `COC(=O)Nc1nc2ccc(Oc3ccc(NC(=O)Nc4cccc(Br)c4)cc3)cc2[nH]1` here?
**A.** inactive

**Q.** With `CCN(CC)S(=O)(=O)c1ccc(OC)c(Nc2ncc(-c3ccccc3)o2)c1` as the compound, how does the outcome read?
**A.** inactive

**Q.** With `CCCNc1cccc(-n2ncc3c(NN=Cc4ccncc4)ncnc32)c1` as the compound, how does the outcome read?
**A.** inactive

**Q.** Which outcome does the source give for `Clc1ccc(-c2nn3ncccc3c2-c2ccnc(Nc3ccccc3)n2)cc1` here?
**A.** inactive

**Q.** Which outcome does the source give for `O=C(Nc1ccc(Oc2ccc3nc(NC(=O)c4ccco4)[nH]c3c2)cc1)Nc1cc(C(F)(F)F)ccc1F` here?
**A.** inactive

**Q.** For `NC(=O)c1cc(-c2ccc(F)cc2)cc(-c2ccncc2)c1N`, which outcome is on record?
**A.** inactive

**Q.** Which outcome does the source give for `CC(Oc1cc(-n2cnc3ccc(OCC4CCN(C)CC4)cc32)sc1C(N)=O)c1ccccc1Cl` (stereo not given) here?
**A.** inactive

**Q.** For `NS(=O)(=O)c1ccc(N=Nc2c(O)[nH]c3ccc(-c4cnco4)cc23)cc1`, which outcome is on record?
**A.** inactive

**Q.** With `CNC(=O)c1cncc(C=Cc2c(C)cccc2C)c1` as the compound, how does the outcome read?
**A.** inactive

**Q.** For `COc1ccc2c(-c3ccnc(Nc4cccc(OC(F)(F)F)c4)n3)cnn2n1`, which outcome is on record?
**A.** inactive

**Q.** For `NCc1ccc(-n2c(-c3nonc3N)nc3cnccc32)cc1`, which outcome is on record?
**A.** inactive
